From paper PMC5540273 (PLoS ONE, 2017)

Experiments:
Settings in all cases: concentration: 1 μM, replicates: in singlicate; n = 1
CHEK2 = system: CHEK2
CIT = system: CIT
CLK1 = system: CLK1
CLK2 = system: CLK2
CLK3 = system: CLK3
CLK4 = system: CLK4
CSF1R-autoinhibited = system: CSF1R-autoinhibited
CSF1R = system: CSF1R
CSK = system: CSK
CSNK1A1L = system: CSNK1A1L
CSNK1A1 = system: CSNK1A1
CSNK1D = system: CSNK1D
CSNK1E = system: CSNK1E
CSNK1G1 = system: CSNK1G1
CSNK1G2 = system: CSNK1G2
CSNK1G3 = system: CSNK1G3
CSNK2A1 = system: CSNK2A1
CSNK2A2 = system: CSNK2A2
CTK = system: T1, CTK
T1 construct: gene MATK

DAPK1 = system: DAPK1
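Further: KINOMEscan kinase panel screen.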

| SMILES | %Inh (CHEK2) [%] | %Inh (CIT) [%] | %Inh (CLK1) [%] | %Inh (CLK2) [%] | %Inh (CLK3) [%] | %Inh (CLK4) [%] | %Inh (CSF1R-autoinhibited) [%] | %Inh (CSF1R) [%] | %Inh (CSK) [%] | %Inh (CSNK1A1L) [%] | %Inh (CSNK1A1) [%] | %Inh (CSNK1D) [%] | %Inh (CSNK1E) [%] | %Inh (CSNK1G1) [%] | %Inh (CSNK1G2) [%] | %Inh (CSNK1G3) [%] | %Inh (CSNK2A1) [%] | %Inh (CSNK2A2) [%] | %Inh (CTK) [%] | %Inh (DAPK1) [%] |
| --- | --- | --- | --- | --- | --- | --- | --- | --- | --- | --- | --- | --- | --- | --- | --- | --- | --- | --- | --- | --- |
| CS(=O)(=O)c1ccc(-c2nc3n(c2-c2ccncc2)CCC3)cc1 [SKF-105942] | 0 | 4 | 11 | 0 | 0 | 0 | 0 | 0 | 100 | 2 | 0 | 6 | 22 | 4 | 0 | 2 | 0 | 9 | 0 | 0 |
| CC1=C(C(=O)Nc2cc3cn[nH]c3cc2F)C(c2ccc(C(F)(F)F)cc2)CC(=O)N1 (stereo not shown) [GSK429286] | 0 | 5 | 14 | 0 | 37 | 0 | 0 | 7 | 0 | 7 | 0 | 10 | 25 | 7 | 0 | 12 | 18 | 0 | 0 | 9 |
| COc1ccc(C2=C(Nc3cccc(C(=O)O)c3)C(=O)NC2=O)cc1 [SB-390765] | 0 | 0 | 11 | 3 | 8 | 4 | 26 | 18 | 12 | 11 | 15 | 14 | 0 | 11 | 0 | 3 | 18 | 10 | 43 | 5 |
| O=C(Nc1n[nH]c2cc(-c3cccc(F)c3F)ccc12)C1CC1 [SB-733894] | 0 | 6 | 0 | 13 | 0 | 0 | 0 | 7 | 0 | 0 | 16 | 17 | 0 | 0 | 4 | 0 | 0 | 29 | 56 | 20 |
| O=S(=O)(c1ccc(-c2ccnc3[nH]ccc23)cc1)N1CCCC1 [GSK846226] | 15 | 36 | 63 | 45 | 57 | 41 | 0 | 17 | 10 | 2 | 0 | 7 | 41 | 5 | 0 | 37 | 4 | 6 | 0 | 58 |
